Compound activity (PubChem)
NIH3T3 tox: Cytotoxic Profiling in NIH 3T3 Cell Line of Diverse Libraries Using Quantitative High-Throughput Screening; Potency, µM (highest dose often 96.7 µM), inactives show top-dose activity change, negative = cytotoxicity, actives largely listed as inhibitors; 94,000 tested, 4.3% active; NIH 3T3 viability, CellTiter-Glo ATP luminescence, 48-72 h; note: nearly all actives have a fitted effect of over 55% in size
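First NIH 3T3 cells are plated at 400 cells/well; next compound is pinned in; then plates incubate 48 or 72 hr at 37 °C; finally CellTiter-Glo is added and luminescence read after 10 min.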
hNpr1 antagonist: Natriuretic polypeptide receptor (hNpr1) antagonism - Primary qHTS. HEK293 hNpr1 GloSensor cGMP, ANP-stimulated luminescence. Potency, µM (doses to about 46.3 µM), inactives show at the top dose activity change, negative = inhibition, usual class: inhibitors. Atrial natriuretic peptide receptor 1 (Homo sapiens), P16066. 76,000 tested, 1.6% active. AID 1347048, 2019; calls by dose curve; note: nearly all actives have a fitted effect of over 60% in size
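Compound pre-incubated 30 min at room temperature on GloSensor-loaded HEK293 cells stably carrying hNpr1 and the pGS-40F cGMP biosensor. Stimulation uses hNppA at 0.1 nM final; luminescence is taken at baseline and 20 min post-agonist.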
Luciferase inh: Firefly luciferase inhibition profiling of diverse chemical library using quantitative high-throughput screening; 76,000 tested, 2.5% active; Potency, µM (doses to about 115 µM), usual class: inhibitors; purified P. pyralis luciferase, luminescence, biochemical; Luciferin 4-monooxygenase (Photinus pyralis), P08659; AID 1347043, 2019; note: nearly all actives have a fitted effect of over 65% in size
Target sequence (P08659 whole entry, looked up): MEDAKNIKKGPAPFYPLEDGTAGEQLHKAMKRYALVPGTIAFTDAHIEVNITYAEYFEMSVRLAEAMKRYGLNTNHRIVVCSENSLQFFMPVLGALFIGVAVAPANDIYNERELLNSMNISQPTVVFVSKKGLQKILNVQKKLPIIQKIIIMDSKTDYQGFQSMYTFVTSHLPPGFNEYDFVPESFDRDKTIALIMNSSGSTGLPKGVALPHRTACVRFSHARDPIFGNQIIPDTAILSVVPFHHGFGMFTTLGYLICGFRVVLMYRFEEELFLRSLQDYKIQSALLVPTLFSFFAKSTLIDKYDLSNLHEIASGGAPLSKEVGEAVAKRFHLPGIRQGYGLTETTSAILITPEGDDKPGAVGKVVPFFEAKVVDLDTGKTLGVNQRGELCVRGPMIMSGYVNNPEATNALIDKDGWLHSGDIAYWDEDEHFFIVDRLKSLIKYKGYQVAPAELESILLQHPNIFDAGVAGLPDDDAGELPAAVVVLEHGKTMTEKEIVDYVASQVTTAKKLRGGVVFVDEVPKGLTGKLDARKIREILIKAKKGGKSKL
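Luminescence read by CCD imager after adding enzyme (10nM final) to wells holding compound, titrated in qHTS. Substrates 10uM each D-luciferin and ATP; buffer 50mM Tris acetate pH 7.5, 10mM Mg acetate, Tween-20, BSA.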
HEK cytotox: Cytotoxic Profiling in HEK 293 Cell Line of Diverse Libraries Using Quantitative High-Throughput Screening | Potency, µM (highest dose often 115 µM), without a hit: at the top dose activity change, negative = cytotoxicity, actives largely listed as inhibitors | HEK 293 viability, ATP luminescence (CellTiter-Glo), 48-72 h | AID 1345083, 2018 | 94,000 tested, 6.6% active; note: nearly all actives have a fitted effect of over 60% in size
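ATP-coupled CellTiter-Glo luminescence served as viability read-out, recorded 10 min after reagent addition at room temperature. HEK 293 cells, 250 cells/well, had been incubated with pintool-transferred compound for 48 or 72 hr at 37 degree Celsius.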
Active calls of the source: *; i = inactive; ? = inconclusive; . = no result shown; [ ] = another dose, or the depositor's remark. Shown are actives, neighbours in structure and some others; about 11% of the full set was active somewhere. Unless noted, calls come from the whole dose curve; as a rule, active = well fitted curve in the direction sought with a large enough effect; inconclusive = small, poorly fitted or top-dose-only effect, or another doubt; inactive = no such curve, though single readings can be large; an effect the other way counts as inactive or inconclusive. % is set by controls: 0 for no effect and ±100 for the full control effect; potency is the fitted concentration of half-maximal effect.

SMILES	NIH3T3 tox	hNpr1 antagonist	Luciferase inh	HEK cytotox
Cc1nnc2n1CCC(N(C)S(=O)(=O)c1cn(C)cn1)CC2 (stereo not drawn)	-6%	0%	i	-19%
O=c1[nH]c(N2CCOCC2)nc2c1CCN(Cc1cc(F)c(F)cc1F)CC2	-13%	-1%	i	-10%
Cc1nsc(NC(=O)N2CCC(C(C)O)CC2)n1 (stereo not drawn)	-4%	1%	?	-4%
CCN1c2cc(C(=O)Nc3ccc4c(c3)CCC4)ccc2C(=O)N2CCCCC21 (stereo not drawn)	13µM*	1%	?	22µM*
O=C1CC2(CCN(Cc3cccnc3)CC2)Oc2cc(Cl)ccc21	?	0%	25µM*	?
CN(C)C(=O)c1cn2cc(-c3cccc(C(F)(F)F)c3)sc2n1	-3%[138 µM]	.	.	-23%[172 µM]
Cc1cc(C)cc(CCC(=O)N2CCN(c3ccc(C#N)cn3)CC2)c1	?	1%	i	?
COc1ccc(CN2CCOc3nc(-c4ccc(C(=O)N(C)C)cc4)ncc3C2=O)cc1	-11%[138 µM]	-18%[70.6 µM]	?	?
O=C(NC1CC1)c1nc(-c2ccccc2)c2ccccn12	?	4%[70.6 µM]	i	63µM*
O=C(c1nnc(COc2ccc(F)cc2)n1-c1ccccc1)N1CCC[C@@H]1C(c1ccccc1)c1ccccc1	6.3µM*	-8%	i	?
COC(=O)[C@@H]1Cc2c([nH]c3ccccc23)[C@H]2C[C@@H](NCCNC(C)=O)C[C@@H](c3ccc(C(C)C)cc3)N21	28µM*	-25%	i	13µM*
CO[C@H]1CN(C2CCN(C(=O)c3cccs3)CC2)[C@H]1c1cccnc1	-22%	.	.	-21%
CN(C)c1ccc(C(=O)N2CCC(n3cc(-c4nc(C5CC5)no4)nn3)C2)cc1 (stereo not drawn)	-22%	0%	i	?
Clc1ccc2nc(N3CCC(NC4CCSC4)CC3)sc2c1 (stereo not drawn)	-32%	11µM*	35µM*	?
Cc1c(-c2ccc(F)cc2)[nH]c2ccc(CNCc3cnn(C)c3)cc12	40µM*	-22%	?	40µM*
O=c1n(-c2ccc([N+](=O)[O-])cc2)nc2n1CCN(Cc1ccccc1)C2	?	-22%	i	28µM*
O=C(NCc1ccc(Cl)cc1)C1CN(C2CCCC2)C(=O)N1 (stereo not drawn)	-37%[138 µM]	.	.	-27%[172 µM]
Cc1ccc(-c2nnc3ccc(N4CCCC4)nn23)nc1	?	6%[70.6 µM]	i	-18%[230 µM]
